Results filed as inconclusive are left out. A call without a number means that no potency is given here. The source made the active and inactive calls. The call rests on the fitted dose curve; in most records, active means well fitted curve in the direction sought with a large enough effect; inconclusive means small, poorly fitted or top-dose-only effect, or another doubt; inactive means no such curve, though single readings can be large; an effect the other way counts as inactive or inconclusive.

Sequence of Cytochrome P450 2C19 (Homo sapiens) (P33261 whole entry, looked up): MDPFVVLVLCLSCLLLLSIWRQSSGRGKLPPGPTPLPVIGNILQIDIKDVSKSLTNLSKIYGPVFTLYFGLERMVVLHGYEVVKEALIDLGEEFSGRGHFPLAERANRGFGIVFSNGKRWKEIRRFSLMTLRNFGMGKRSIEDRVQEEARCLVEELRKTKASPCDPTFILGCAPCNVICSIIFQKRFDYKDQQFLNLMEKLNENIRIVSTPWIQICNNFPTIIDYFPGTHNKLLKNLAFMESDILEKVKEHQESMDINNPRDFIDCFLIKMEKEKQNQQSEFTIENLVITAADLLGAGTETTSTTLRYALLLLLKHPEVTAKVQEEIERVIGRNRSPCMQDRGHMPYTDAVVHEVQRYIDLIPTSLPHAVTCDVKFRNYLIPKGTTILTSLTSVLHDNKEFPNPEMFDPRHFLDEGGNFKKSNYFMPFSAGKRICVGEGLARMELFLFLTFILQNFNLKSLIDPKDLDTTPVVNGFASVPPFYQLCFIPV

The target in one assay is Cytochrome P450 2D6 (Homo sapiens) (UniProt P10635). The assay can be described thus: qHTS Assay for Inhibitors and Substrates of Cytochrome P450 2D6 (AID 891). Further: nearly all actives have a fitted effect of over 60% in size. Further: potency means the concentration at half of the fitted maximal effect. The settings on record: recombinant CYP2D6, luciferin-ME EGE luminescence; series mostly up to 11.4 µM. The method, boiled down: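 Luminescent read-out of luciferin formed by 5 nM human CYP2D6 demethylating 30 uM Luciferin-ME EGE (Km level) over 60 min at room temperature after NADPH regeneration addition. Data normalized to full inhibition by 1.43 uM quinidine.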
Sequence of Cytochrome P450 2D6 (Homo sapiens) (P10635 whole entry, looked up): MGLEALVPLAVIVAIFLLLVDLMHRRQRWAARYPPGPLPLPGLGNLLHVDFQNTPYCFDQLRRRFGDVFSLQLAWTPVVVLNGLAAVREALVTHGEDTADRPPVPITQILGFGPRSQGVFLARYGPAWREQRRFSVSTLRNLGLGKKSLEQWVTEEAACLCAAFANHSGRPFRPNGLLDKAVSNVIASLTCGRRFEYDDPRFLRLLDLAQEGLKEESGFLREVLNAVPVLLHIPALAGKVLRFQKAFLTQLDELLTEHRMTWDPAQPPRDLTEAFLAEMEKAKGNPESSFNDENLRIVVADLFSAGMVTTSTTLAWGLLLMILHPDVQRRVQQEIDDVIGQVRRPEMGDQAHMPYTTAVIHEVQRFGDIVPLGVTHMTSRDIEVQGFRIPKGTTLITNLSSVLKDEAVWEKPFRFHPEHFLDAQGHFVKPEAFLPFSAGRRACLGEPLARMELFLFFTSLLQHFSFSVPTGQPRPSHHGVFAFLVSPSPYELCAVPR
In general terms: In qHTS, concentration-response curves come from the screen itself.
As to `COC(=O)C/C=C\[C@@H](C)[C@@H](/C=N\O[C@@H](C)CN1CCCc2nc(C)c(C)cc21)NS(=O)(=O)c1ccc(C)cc1`, the Potency was 3160 nM (active).
On the same count and under the same terms, under `CC(C)(C)N1C(=O)[C@H]2[C@@H]3[C@H](O)[C@H](O)CC(=O)[C@H]3CC[C@H]2C1=O` stands “inactive”; under `C[C@@H](c1ccccc1)N1C(=O)[C@H]2[C@@H]3[C@H](O)C=CC(=O)[C@H]3CC[C@H]2C1=O`, “inactive”.

Another assay addresses Cytochrome P450 2C19 (Homo sapiens) (UniProt P33261). Briefly: qHTS Assay for Inhibitors and Substrates of Cytochrome P450 2C19 (AID 899). Further: nearly all actives have a fitted effect of over 60% in size. Further: potency means the concentration at half of the fitted maximal effect. The settings on record: recombinant CYP2C19, luciferin-H EGE luminescence; series mostly up to 11.4 µM. Put shortly:
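Luminescent read-out of luciferin formed from Luciferin-H EGE (10uM, equal to KM). Enzyme 5nM in 50mM KPO4; compound added, 10 min at 37C, then NADPH regenerating system for 60 min at 37C. Full inhibition defined by 57uM ketoconazole.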
With `CCN1C(=O)[C@@H]2[C@H]3C(=CC[C@@H]2C1=O)C1(OCCCO1)[C@H]1O[C@@H]1[C@H]3O`, the Potency is 1580 nM (active).
On to `CO[C@@H]1COC(=O)[C@H](C)NC(=O)C/C=C\[C@@H](C)[C@@H](NS(=O)(=O)c2ccc(C)cc2)COC(=O)C/C=C\[C@@H]1C`, for which the Potency entry was “inactive”.
With `CC(C)=NO[C@@H](C)c1cn([C@@H]2COC[C@@H]2O)nn1`, the Potency result was “inactive”.
As for `COC(=O)[C@H](Cc1ccccc1)NC(=O)[C@@H](C)CO`, the Potency is 1260 nM (active).
As to `CCOC(=O)CCN1C(=O)[C@H]2[C@@H]3[C@H](O)[C@H](O)CC(=O)[C@H]3CC[C@H]2C1=O`, the Potency entry is “inactive”.
Same read-out and setting: in the case of `Cc1ccc(S(=O)(=O)N[C@H]2COC(=O)C/C=C\[C@@H](C)[C@H](NS(=O)(=O)c3ccc(C)cc3)COC(=O)[C@H](C)NC(=O)C/C=C\[C@H]2C)cc1` it was “inactive”; in that of `O=C1[C@H]2[C@H]3[C@H](O)[C@H](O)C/C(=N/OC[C@@H](O)COCc4ccco4)[C@@H]3CC[C@@H]2C(=O)N1C[C@@H]1CCCO1`, “inactive”; in that of `CO[C@@H]1COC(=O)[C@@H](CCSC)NC(=O)C/C=C\[C@@H](C)COC(=O)[C@H](C)NC(=O)C/C=C\[C@H]1C`, “inactive”.
In the case of `CO[C@@H]1COC(=O)[C@H]2CCCN2C(=O)[C@@H](C)COC(=O)CCC[C@H]1C`, the Potency result is “inactive”.
On the same count and under the same terms, under `O=C1C[C@H](c2ccccc2)[C@@H](c2ccc(Br)cc2)O1` stands 398 nM (active); under `CC(=O)OC[C@@H]1O[C@@H](O/N=C2/C[C@@H](O)[C@@H](O)[C@@H]3[C@@H]4C(=O)N(C(C)(C)C)C(=O)[C@H]4CC[C@H]23)[C@H](OC(C)=O)[C@H](OC(C)=O)[C@@H]1OC(C)=O`, “inactive”.
Take `CC(=O)OC[C@H]1O[C@@H](O/N=C2/[C@H]3O[C@@H]3[C@@H](O)[C@H]3[C@H]2CCn2c(=O)n(-c4ccccc4)c(=O)n23)[C@H](OC(C)=O)[C@@H](OC(C)=O)[C@@H]1OC(C)=O`: the Potency result is “inactive”.
Take `C=CC1=C[C@@H](O)C2OC2C12OCCCO2` (some centres not stated): the Potency result is “inactive”.
As for `CO[C@@H]1COC(=O)[C@H](Cc2ccccc2)NC(=O)C/C=C\[C@@H](C)[C@H](OC)COC(=O)[C@@H](C)NC(=O)C/C=C\[C@H]1C`, the Potency result is “inactive”.
For `COc1ccc(O[C@H]2C=C[C@@H](c3ccccc3)O[C@@H]2CO/N=C(\C)CCN2CCc3nc(-c4ccccc4)c(-c4ccccc4)cc3C2)cc1`, the Potency was 251 nM (active).
On the same count and under the same terms, in the case of `C[C@H]1COC(=O)[C@H]2CCCN2C(=O)[C@@H](C)COC(=O)[C@H](Cc2ccccc2)NC1=O` it was “inactive”.
For the compound `CC(C)(C)N1C(=O)[C@H]2[C@@H]3[C@H](O)[C@H](O)CC(=O)[C@H]3CC[C@H]2C1=O`, the Potency result was “inactive”.
In the case of `CC(=O)OC[C@@H]1O[C@H](C/C=N\O[C@@H](C)c2cn([C@H]3COC[C@H]3O)nn2)C=C[C@@H]1OC(C)=O`, the Potency entry was “inactive”.
On the same count and under the same terms, under `C[C@@H](c1ccccc1)N1C(=O)[C@H]2[C@@H]3[C@H](O)C=CC(=O)[C@H]3CC[C@H]2C1=O` stands “inactive”; under `CO/N=C\[C@@H](NS(=O)(=O)c1ccc(C)cc1)[C@H](C)/C=C\CC(=O)OC`, 3160 nM (active); under `CC(C)=CCC/C(C)=C/CO/N=C1/C[C@@H](O)[C@@H](O)[C@@H]2[C@@H]3C(=O)N(Cc4ccccc4)C(=O)[C@H]3CC[C@@H]12`, “inactive”.
As to `COC(=O)C/C=C\[C@@H](C)[C@@H](/C=N\O[C@@H](C)c1cn([C@H]2COC[C@H]2O)nn1)OC`, the Potency entry is “inactive”.
As to `C#CCCCO/N=C1/C[C@@H](O)[C@@H](O)[C@@H]2[C@@H]3C(=O)N(Cc4ccccc4)C(=O)[C@H]3CC[C@@H]12`, the Potency result was “inactive”.
On to `O=C1[C@H]2[C@H]3[C@H](O)[C@H](O)C/C(=N/OCc4ccccc4)[C@H]3CC[C@@H]2C(=O)N1C[C@@H]1CCCO1`, for which the Potency result was “inactive”.
On the same count and under the same terms, in the case of `C[C@@H]1/C=C\CC(=O)OC[C@H](C)C(=O)N[C@@H](C)C(=O)OC1` it was “inactive”.
As for `CO[C@@H]1COC(=O)[C@H]2CCCN2C(=O)C/C=C\[C@@H](C)[C@H](OC)COC(=O)[C@H]2CCCN2C(=O)C/C=C\[C@H]1C`, the Potency entry was “inactive”.

Tested on in the next assay: not listed separately
The assay can be described thus: Confirmation and Secondary Assay for Modulators of Hemoglobin Beta Chain Splicing at IVS2 654 locus (AID 910).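 Further: HeLa cells stably carrying EGFP split by mutant beta-globin IVS2-654 intron.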 As to conditions: HeLa EGFP-654 splicing reporter, GFP fluorescence, 48 h; series mostly up to 46.1 µM. Put shortly:
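HeLa cells stably expressing EGFP interrupted by β-globin IVS2-654 intron, seeded overnight in Opti-MEM/2% FCS, then treated 2 days at 37 °C. Restored splicing read as total peak GFP intensity per well by laser scanning cytometry (488 nm excitation, 500–520 nm emission); 500 nM antisense PNA as control.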
For `CC(=O)N1CCN(c2ccc(OCC3CO[C@@](Cn4ccnc4)(c4ccc(Cl)cc4Cl)O3)cc2)CC1` (some centres not stated), the outcome was inactive.
As for `NC(=O)c1cc[n+](CC2=C(C(=O)O)N3C(=O)C(NC(=O)C(c4ccccc4)S(=O)(=O)[O-])C3SC2)cc1` (configuration not stated), the compound was classed as inactive.
On the same count and under the same terms, in the case of `CC1CC[C@@]2(C(=O)O)CC[C@]3(C)C(=CCC4[C@@]5(C)CCC(O)C(C)(C)C5CC[C@@]43C)C2C1C` (some centres not stated) it was “inactive”; in that of `COc1cc2c(cc1OC)C1C(=O)c3c(O)cc4c(c3OC1CO2)C=CC(C)(C)O4` (configuration not stated), “inactive”; in that of `C=C1c2c(Cl)ccc(O)c2C(O)=C2C(=O)[C@]3(O)C(O)=C(C(N)=O)C(=O)C(N(C)C)C3C(O)C12` (some centres not stated), “inactive”.
For the compound `CCOC(=O)C1=C[C@@]2(CC)CCCN3CCc4c(n1c1ccccc41)C32` (some centres not stated), the result was inactive.
In the case of `Nc1ncn(C2OC(CO)C(O)C2O)c(=O)n1` (configuration not stated), the result was inactive.
Same read-out and setting: in the case of `CC1(C)C(=O)C=C[C@]2(C)C1CC(=O)[C@]1(C)C2CC[C@@]2(C)C(c3ccoc3)OC(=O)C3O[C@@]321` (some centres not stated) it was “inactive”; in that of `CN1C[C@H](C(=O)N[C@@]2(C)O[C@@]3(O)C4CCCN4C(=O)C(Cc4ccccc4)N3C2=O)C[C@H]2c3cccc4[nH]cc(c34)C[C@H]21` (some centres not stated), “inactive”; in that of `COc1cc2c(cc1OC)C1C(=O)c3c(cc4c(c3O)C=CC(C)(C)O4)OC1CO2` (configuration not stated), “inactive”.
As for `CC(C)CC1C(=O)N2CCCC2C2(O)O[C@@](NC(=O)C3C=C4c5cccc6[nH]c(Br)c(c56)CC4N(C)C3)(C(C)C)C(=O)N12` (some centres not stated), the compound was called inactive.
Regarding `COc1cc2c(c(OC)c1OC)-c1ccc(OC)c(=O)cc1C(NC(C)=O)CC2` (configuration not stated), the result was inactive.
With `CC1CC2C3CC(F)C4=CC(=O)C=C[C@@]4(C)[C@@]3(F)C(O)C[C@]2(C)[C@]1(O)C(=O)COC(=O)C(C)(C)C` (some centres not stated), the call was inactive.

The values are drawn from PubChem BioAssay (NCATS).
